# Test results: PMC4336329 (PLoS ONE, 2015)
# Out of some 310,000 compounds screened, about 14,000 (4.5%) showed an effect of 50% or more. Effects have a minus sign here. Only a selection was taken, and strong results are over-represented in it overall.
# Molecular target: human ether-à-go-go-related gene (hERG) potassium channel (human, UniProt Q12809)
# Assay: primary screen, population patch clamp on CHO cells stably expressing hERG; higher = less effect of the substance
# Method: Briefly, Chinese hamster ovary (CHO) cells stably expressing the hERG channel were dislodged from tissue culture flasks and dispensed into PPC plates. […] During the recording, background leak currents were estimated by a 100 ms step to -80 mV from an initial holding potential of -70 mV and subtracted from the subsequent current measurement. The campaign was conducted in two phases using slight differences in recording protocol. In the first phase, the initial voltage pulse used a 100 ms step to -30 mV from a holding potential of -70 mV, a 2 s conditioning step to +25 mV, and a 2 s test step to -30 mV. During the second phase of the screen, the potential during the conditioning step was raised to +45 mV. In both phases of the campaign, a secondary voltage pulse was applied using the same parameters as the second phase initial pulse. The initial and secondary pulses were applied in the absence of compound, and upon application of 1 μM and 10 μM test concentrations. […]
# 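Note: peak tail current of the secondary pulse compared with the same well before compound.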
# human ether-à-go-go-related gene (hERG) potassium channel, sequence (Q12809 whole entry, looked up): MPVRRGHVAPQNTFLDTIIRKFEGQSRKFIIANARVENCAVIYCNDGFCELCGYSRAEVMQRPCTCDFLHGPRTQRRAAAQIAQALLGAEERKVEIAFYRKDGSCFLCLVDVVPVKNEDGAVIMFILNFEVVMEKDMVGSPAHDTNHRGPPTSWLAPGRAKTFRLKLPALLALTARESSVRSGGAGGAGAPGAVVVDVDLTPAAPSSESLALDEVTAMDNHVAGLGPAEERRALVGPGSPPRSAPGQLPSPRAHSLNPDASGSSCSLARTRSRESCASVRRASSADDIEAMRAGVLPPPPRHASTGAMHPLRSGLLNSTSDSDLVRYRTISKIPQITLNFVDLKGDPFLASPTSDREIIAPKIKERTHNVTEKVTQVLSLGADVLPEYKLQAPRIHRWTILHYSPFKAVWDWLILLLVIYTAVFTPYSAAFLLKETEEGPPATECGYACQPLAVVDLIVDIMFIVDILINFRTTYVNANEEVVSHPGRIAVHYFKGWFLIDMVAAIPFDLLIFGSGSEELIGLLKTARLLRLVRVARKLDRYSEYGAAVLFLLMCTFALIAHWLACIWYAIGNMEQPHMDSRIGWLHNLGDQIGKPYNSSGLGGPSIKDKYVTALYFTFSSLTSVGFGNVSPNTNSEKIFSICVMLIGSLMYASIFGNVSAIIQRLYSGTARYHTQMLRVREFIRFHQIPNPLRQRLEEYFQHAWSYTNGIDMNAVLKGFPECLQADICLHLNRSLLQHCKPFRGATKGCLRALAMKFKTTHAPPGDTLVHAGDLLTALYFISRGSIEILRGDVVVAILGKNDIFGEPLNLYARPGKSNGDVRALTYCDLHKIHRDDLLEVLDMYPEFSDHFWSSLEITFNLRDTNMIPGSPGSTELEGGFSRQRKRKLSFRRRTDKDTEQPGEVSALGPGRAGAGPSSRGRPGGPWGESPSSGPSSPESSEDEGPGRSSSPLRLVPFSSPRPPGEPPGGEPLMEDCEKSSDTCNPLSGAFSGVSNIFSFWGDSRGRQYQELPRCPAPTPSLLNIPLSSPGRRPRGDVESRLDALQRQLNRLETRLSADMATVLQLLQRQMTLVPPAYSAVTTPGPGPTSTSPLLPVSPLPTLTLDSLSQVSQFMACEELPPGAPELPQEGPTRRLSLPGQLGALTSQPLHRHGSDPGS
row,SMILES,"hERG current change (%, negative = inhibition) at 10uM [%]"
1,COc1ccc(C(=O)N2CCN(Cc3ccc4c(c3)OCO4)CC2)cc1[N+](=O)[O-],-44.6
2,CC(C)[C@@H](C(=O)NC1CC1)N1C(=O)N2CCc3c([nH]c4ccccc34)[C@@]2(C)C1=O,-6.45
3,O=C(O)c1ccccc1-c1ccccc1C(=O)NCc1ccccc1Cl,-37.6
4,O=C(NCC1CC1)Nc1ccccc1,16.3
5,COC(=O)C1Sc2[nH]c(=O)sc2C(c2ccc(Cl)cc2)C1C(=O)OC (centres unmarked),-67
6,COc1ccccc1OCC(=O)Nc1c2c(nn1-c1ccccc1)CS(=O)(=O)C2,-8.22
7,COc1ccccc1/C=C/CN1CCCC(CCC(=O)NCc2ccc(F)c(F)c2)C1 (centres unmarked),-70
8,Cc1cc(C)nc(CCNC(=O)c2cc(COc3c(F)cccc3F)on2)n1,4.72
9,Cc1cc(N)n(C2CCN(C)CC2)n1,1.99
10,Cc1[nH]nc(N2CCCCC2)c1[N+](=O)[O-],-6.37
11,O=C1CC(c2ccccc2)CC(O)=C1C=NCCN1CCN(C(=O)Cc2ccccc2)CC1 (centres unmarked),-53
12,CN(C)C(=O)/C(=C/c1cn(-c2ccccc2)nc1-c1cccc([N+](=O)[O-])c1)NC(=O)c1ccccc1,-29.1
13,Cn1ncc(N)c1C(=O)Nc1cccc(C(F)(F)F)c1,1.42
14,CCOC(=O)c1cnn(CCOC(=O)C(C)(C)C)c1NC(=O)C(C)(C)C,12.8
15,N[C@@H](Cc1ccc(O)c(I)c1)C(=O)O,17.6
16,COC(=O)c1cc2c(cc1NC(=O)CSCCc1ccccn1)OCO2,7.82
17,CCOc1ccc(C(=O)N2CCC(C(=O)c3ccc4c(c3)OCCO4)CC2)cc1,-75.7
18,O=C(NCCCN1CCOCC1)c1ccc(CSCc2cccc(Cl)c2)o1,-64.4
19,CC(=O)c1ccccc1OCC(O)CN1CCN(C(c2ccccc2)c2ccccc2)CC1 (centres unmarked),-66.7
20,Brc1ccc2nc(N3CCCC3)sc2c1,13
21,COc1ccc(OC)c(NC(=O)CCN2CCN(Cc3ccccc3)CC2)c1.Cl,-32.9
22,CCOc1cc(/C=C2\COc3ccccc3C2=O)ccc1OCC(=O)N(C)C,-10.3
23,COc1cccc(C(=O)OCCN2CCOCC2)c1.Cl,6.33
24,C=CCNc1oc(-c2cccs2)nc1S(=O)(=O)c1ccccc1,-24.7
25,Cc1ccccc1C(=O)N1CCC(C(=O)Nc2nc3ccc(F)cc3s2)CC1,-42.8
26,COc1ccccc1C(CNC(=O)c1cccc(S(=O)(=O)Nc2ccc(C)cc2)c1)N(C)C (centres unmarked),-8.39
27,O=C(NCc1ccc(F)cc1)c1ccc2c(=O)n3c(nc2c1)CCCCC3,-36.7

row,SMILES,"hERG current change (%, negative = inhibition) at 10uM [%]"
1,OCCCNCc1cccc2ccccc12,-15.8
2,CCOc1cc(C(=S)N2CCCCC2)ccc1OS(=O)(=O)c1ccc(Cl)cc1,-1.37
3,COc1ccc(OCC(=O)N2CCC(Cc3ccccc3)CC2)cc1,-36
4,CN(Cc1cc2ccccc2[nH]c1=O)C(=O)C1CCCCC1,-71.6
5,COc1ccc(C(=O)Nc2cccc(S(C)(=O)=O)c2)cc1OC,6.89
6,O=C(Nc1ccnn1C1CCN(C/C=C/c2ccccc2)CC1)c1cccc(F)c1,-70.9
7,COc1ccc(C(CNC(=O)c2cccc(Br)c2)N2CCCC2)cc1 (centres unmarked),-31.6
8,O=C(CN1C2CCCC1CC(NC(=O)C1CCCCC1)C2)Nc1ccccc1 (centres unmarked),-27
9,CCN(CC)S(=O)(=O)c1cc(NC(=O)[C@@H](NC(N)=O)C(C)C)ccc1C,15.5
10,CCOc1ccc(OCC)c(NC(=O)CN(c2ccc(C)cc2)S(=O)(=O)c2c(C)noc2C)c1,3.31
11,CC(=O)c1ccc(-c2ccc(C(=O)NC3CCCCCC3)o2)cc1,26
12,Cc1ccc(NC(=O)CN2CCN(Cc3ccccc3)CC2)cc1Cl,-46
13,CC(=O)N1CCN(CC(=O)Nc2ccccc2C(=O)NCc2ccc(C)cc2)CC1,-25.4
14,O=C(NC1CCCCC1)c1ccc(-c2cccc([N+](=O)[O-])c2)o1,12.4
15,Oc1ccccc1C1=Nc2ncnn2C(c2ccccc2)C1 (centres unmarked),-16.6
16,CC/C(=C/c1sc2ccccc2[n+]1CC)SC.COS(=O)(=O)[O-],0.104
17,Cc1cc(C(F)(F)F)nc(SCC(=O)NC2CCCCC2)n1,-10
18,COc1ccc(C(=O)N2CCN(C3CCC(c4ccccc4)CC3)CC2)cc1OC (centres unmarked),-69.9
19,Cn1c(SCC(=O)NC2CC2)nnc1C(F)(F)F,-1.32
20,COc1ccc(C(=O)Nc2ccnn2C2CCN(C(=O)c3cnsn3)CC2)cc1,-11.5
21,CCN(C(=O)CCS(=O)(=O)c1cc2c(cc1Cl)NC(=O)CO2)c1ccccc1,-21.8
22,Cc1ccc(C(=O)NCc2ccc(Cl)cc2)cc1S(=O)(=O)N1CCCCC1,-0.995
23,OCC1(Cc2ccccc2)CCCN(Cc2ccc(-c3ccco3)cc2)C1 (centres unmarked),-5.88
24,COc1ccc(NC(=S)N2CCC(C(=O)c3ccc(C)cc3)CC2)cc1,-21.9
25,C=CCOc1ccc(CN(C)CC(O)COc2ccc(CCC(C)=O)cc2)cc1 (centres unmarked),-63.6
26,CCOc1ccc2[nH]c(=O)c(CN(CCO)C(=O)c3ccc(OC)c(OC)c3)cc2c1,-0.583
